High-throughput results: PubChem, National Center for Advancing Translational Sciences (NCATS)
This is a sample that favours compounds with a hit; in the whole collection about 4.6% have one here.
D1 ag: activates the human D1 dopamine receptor | P21728 | HEK293 T-REx D1 cells, calcium flux, agonist mode | activation, % at 2 µM | 360,000 compounds, 1% hits | AID 504660
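Inducible HEK293 T-REx D1 cells, force-coupled to calcium signalling, were plated at 4000 cells/well with tetracycline and held overnight at 30 C. After no-wash calcium dye loading, compound-evoked calcium rise over 180 s flagged agonists.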
TRHR PAM: allosteric enhancers of human TRH receptor; TRHR cells, fluo-8 calcium fluorescence, EC20 TRH enhancement; enhancement, % at 2 µM; 360,000 compounds, 0.66% hits; AID 493056; in the data active = enhancement above about 30%
Target sequence (P34981 whole entry, looked up): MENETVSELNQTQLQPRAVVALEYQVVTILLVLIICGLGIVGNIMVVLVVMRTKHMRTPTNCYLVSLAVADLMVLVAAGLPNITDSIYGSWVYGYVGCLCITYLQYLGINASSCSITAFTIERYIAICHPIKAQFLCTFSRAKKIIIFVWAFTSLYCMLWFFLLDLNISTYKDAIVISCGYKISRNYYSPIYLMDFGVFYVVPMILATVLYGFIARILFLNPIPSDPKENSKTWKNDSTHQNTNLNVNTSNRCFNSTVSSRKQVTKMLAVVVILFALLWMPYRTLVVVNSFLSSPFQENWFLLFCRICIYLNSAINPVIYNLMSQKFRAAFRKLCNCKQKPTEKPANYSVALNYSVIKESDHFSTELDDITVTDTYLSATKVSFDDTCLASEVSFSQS
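Enhancer read-out: after compound pinning and an initial kinetic agonist-mode read, an EC20 of TRH (10 nM final) was injected and fluo-8 calcium signal (Ex 480/Em 530) followed at 1 s/cycle for 100 cycles in TRHR-expressing cells.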
TRHR agonist: activates the human TRH receptor; 360,000 compounds, 0.18% hits; activation, % at 2 µM; TRHR cells, calcium flux fluo-8, FDSS agonist mode; AID 493084
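Steps: seed TRHR cells overnight; add fluo-8 no-wash Ca dye, RT 30 min–1.5 h; record 10 s baseline; pin-transfer compounds; monitor fluorescence 1 cycle/s for the agonist window. Calcium increases flag candidate agonists.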
D1 potentiator: potentiators of human D1 dopamine receptor; 360,000 compounds, 0.036% hits; potentiation, % at 10 µM; P21728; AID 504651; HEK293 TREx D1 cells, calcium flux, dopamine EC20 potentiation; in the data active = potentiation above about 30%
D1 antag: antagonists of human D1 dopamine receptor; P21728; HEK293 TREx D1 cells, calcium flux, dopamine EC80; hits give low values; activity change, negative = inhibition, % at 10 µM; 360,000 compounds, 3.2% hits; AID 504652; in the data active = activity change below about -30%
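Antagonism measured as reduced calcium response to an EC80 dopamine addition following 180 s compound pre-read; cells were inducible HEK293 Trex D1 plated overnight at 30 C, read kinetically at 1 cycle/sec.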
Of the large screens only hits and unclear results are named; the others gave an inactive call. Rule as the data show it, unless noted: active = activation above about 30%; inactive = the rest.

COc1cccc(-c2ccc3ncnc(NCc4cccnc4)c3c2)c1	none
Cc1cc2c(s1)c1cnn(Cc3ccccc3C)c(=O)c1n2C	none
Nc1nccnc1C(=O)OCC(=O)NCCc1ccc(Cl)cc1	D1 antag -47
COc1ccc(Nc2cc(C(=O)NCCCN(C)C3CCCCC3)c3ccccc3n2)cc1	D1 ag 65, D1 antag -41
COc1ccc(N(C(=O)c2cccc(C)c2)S(=O)(=O)c2ccc3c(c2)n(C)c(=O)n3C)cc1	none
O=C(COC(=O)Cc1c(F)cccc1Cl)NCCC1=CCCCC1	none
O=C(Nc1ccc(Nc2ccccc2)cc1)c1ccco1	none
O=C(Nc1cccnc1)c1ccc(COc2cc(Cl)ccc2Cl)o1	none
CCc1cccc(C)c1NC(=O)Cn1nc(C)c2nn(-c3ccc(Cl)cc3)c(C)c2c1=O	none
Cc1c(C(=O)NCc2cccc(Cl)c2)sc2nc3n(c(=O)c12)CCCC3	D1 ag 32
COc1ccc(N2CCN(CCCNC(=O)Nc3ccccc3Cl)CC2)cc1	none
COc1ccc2cc(CN(C(=O)Nc3ccccc3OC)C3CCCC3)c(=O)[nH]c2c1	D1 antag -33
Cc1cccc(-n2ncc(C(=O)Nc3ccc4c(c3)OCO4)c2C2CCN(C(=O)OC(C)(C)C)CC2)c1	none
CCc1ccc(NC(=O)CSC2=Nc3ccccc3C3=NC(CCC(=O)NCCc4ccccc4)C(=O)N23)cc1 (configuration not stated)	none
Cc1nn(C)c(C)c1/C=N/NC(=O)C(C)(C)Oc1ccc(Cl)cc1	D1 antag -38
Cc1nn(-c2ccccc2)c(C)c1/C=C/C(=O)OCC(=O)Nc1ccc(S(N)(=O)=O)cc1	D1 antag -32.3 (no result: D1 potentiator)
CCc1ccc(-n2c(SCc3cccc(F)c3)nc3[nH]ncc3c2=O)cc1	none
CC1=CC(=O)C(C(C)C)=C/C1=N/OS(=O)(=O)c1ccccc1	D1 antag -31
CCOc1ccccc1N(CC(=O)NCCSc1ccccc1)S(=O)(=O)c1ccccc1	none
O=c1oc2c(CN3CCCC3)c(O)ccc2cc1-c1ccccc1	none
CCCCNCC#CCOc1cc(C)ccc1C(C)C	D1 ag 87
COc1ccc(N=Cc2oc3ccc4ccccc4c3c2O)cc1	D1 ag 78.5
COc1ccc([C@H]2CC(=O)C=C(c3cc(OC)ccc3OC)C2)cc1	D1 antag -35
CCCCCCCNC(=O)C1(CC2CC(c3ccccc3)=NO2)CCN(C(=O)OC(C)(C)C)CC1 (configuration not stated)	D1 antag -37
CCCc1cc(=O)[nH]c(SCC(=O)c2[nH]c(C)c(C(=O)OCC)c2C)n1	TRHR PAM 31.3
O=C(CSc1nnc(CNC(=O)c2c(F)cccc2Cl)o1)Nc1ccccc1F	none
CCCn1c(SC(C(=O)Nc2cc(C)ccc2OC)c2ccccc2)nc2ccccc2c1=O (configuration not stated)	D1 antag -96
COc1ccc(NC(=O)CSc2nc3ccccc3nc2N2CCC(C)CC2)cc1	none
CCCCCCNC(=O)c1cn(CC)c2cc(N3CCN(C)CC3)c(F)cc2c1=O	D1 ag 87, D1 antag -50
COc1cccc(NC(=S)N2CCC(Cc3ccccc3)CC2)c1	D1 antag -37
COc1ccc(N2Cc3cccc(C(=O)Nc4ccc(C(C)C)cc4)c3C2=O)cc1	none
Cc1ccc(NC(=O)CNCC2CCCCC2)cc1S(=O)(=O)N(C)C	none
O=C(Nc1ccc(Cl)cc1)c1ccc(OCC2CCCO2)cc1 (configuration not stated)	D1 antag -66
NS(=O)(=O)c1ccc(Nc2nc(-c3ccc4ccccc4c3)cs2)cc1	none
COc1ccc(CCNC(=O)CCCCn2c(=O)c3ccccc3n(CC(=O)Nc3ccc(C)cc3C)c2=O)cc1OC	none
CCOc1ccc(CCNC(=O)C(O)c2ccccc2)cc1 (configuration not stated)	none
Cc1ccc(C(=O)NCCc2nnc3ccc(SCC(=O)N4CCCCC4)nn23)cc1	TRHR PAM 33
CC[C@@H]1C=C(C)C[C@H](C)C[C@H](OC)[C@H]2O[C@@](O)(C(=O)C(=O)N3CCCC[C@H]3C(=O)O[C@H](/C(C)=C/[C@@H]3CC[C@@H](O)[C@H](OC)C3)[C@H](C)[C@@H](O)CC1=O)[C@H](C)C[C@@H]2OC	D1 ag 32
Cc1cccc(N(C)C(=O)CCNS(=O)(=O)c2ccc3c(c2)CCN3C(=O)C2CC2)c1	none
Cc1ccc2c(c1)-c1c(c(C(=O)N3CCN(c4cc(Cl)ccc4C)CC3)nn1C)CS2	none
Cc1c(-c2nsc(NC(=O)c3cccs3)n2)nnn1-c1ccc(Br)cc1	none
Cc1cc(C)nc(N/N=C/c2ccccc2)n1	none
COC(=O)c1ccc(N2CCN(S(=O)(=O)c3ccc(Br)cc3)CC2)c([N+](=O)[O-])c1	D1 antag -33
CCOC(=O)N1CCC(Nc2c(NCCCN(CC)CC)c(=O)c2=O)CC1	none (no result: D1 potentiator)
COc1ccc(-c2noc(CSc3nnc(-c4ccc(Cl)cc4)n3C)n2)cc1OC	D1 antag -31
CCn1c(=O)n(CC(=O)Nc2cc(OC)c(OC)c(OC)c2)c(=O)c2ccccc21	D1 antag -45
COc1cccc(-c2nc3c(C#N)c[nH]n3c2NC2CCCC2)c1OC	D1 antag -52
COc1ccc(N2CCN(C(=O)c3cnc(SC)nc3C)CC2)cc1	D1 antag -63
COc1cccc(N2CCN(C(=O)c3ccc4c(Cl)c5c(nc4c3)CCCC5)CC2)c1	none
CCC(=O)N1CCc2cc(S(=O)(=O)NC(C(=O)NCCc3ccc(OC)c(OC)c3)C(C)C)ccc21 (configuration not stated)	none
CCOC(=O)c1c(C)[nH]c(C)c1S(=O)(=O)NCC(=O)Nc1ccc(CC)cc1	D1 antag -35
COc1ccc(N2CCN(C(=O)c3c(Cl)cnn3C)CC2)cc1	D1 antag -57.7
CCOc1ccc(OCCCCNC(C)(C)C)cc1	D1 antag -81
O=C(NCc1ccccc1F)c1cc2ccccn2n1	none
COCCNCCOc1ccccc1-c1ccccc1	D1 antag -31
O=C(COc1ccc(Cl)cc1)Nc1ccc(C(=O)NCc2cccnc2)cc1	none
CCn1c(SCC(=O)N(C)C2CCS(=O)(=O)C2)nnc1-c1ccccc1 (configuration not stated)	D1 antag -64
O=C(CSc1nnc(CNc2ccccc2)o1)N1CCN(C(=O)c2ccco2)CC1	D1 antag -38
CCNC(=O)c1c(NC(=O)Cc2coc3cc(C)cc(C)c23)sc2c1CCCC2	none
CC1CN(C2CCN(C(=O)c3ccccc3)CC2)CC(C)O1 (configuration not stated)	D1 antag -31.2
